The structures appear in SMILES notation. This is part of a sample that, as a whole, favours compounds with a hit. Of some 83,000 tested, about 20% had one in any assay.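 Single-dose data. Exposure time 48 hours. Values below 10 considered active.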 Active and inactive are the calls of the source.

This assay concerns OVCAR-8 ovarian. Kind of assay: NCI-60 one-dose screen, 48 h (100 = growth as untreated, 0 = no growth, -100 = all killed). The settings on record: 10 µM unless noted. As to the method:
Growth inhibition of the OVCAR-8 human tumor cell line is measured as a screen for anti-cancer activity. Cells are grown in 96 well plates and exposed to the test compound for 48 hours. Compounds are tested at a single concentration, which is 10^-5 M for most compounds. The reported endpoint is percent growth (GI% or GIPRCNT), where numbers from 0 - 100% represent growth inhibition, and numbers from -100% - 0 represent cell death. For example, a value of 40 represents 60% growth inhibition. A value of 0 means no net growth occurred over the course of the experiment. A value of -40 indicates 40% of cells at the beginning of the experiment died by the end of the experiment. A value of -100 means all cells are dead at the end of the experiment.
NCI-60 Human Tumor Cell Lines Screen was performed using the standard one-dose NCI protocol, which is described in more detail at https://dtp.cancer.gov/discovery_development/nci-60/default.htm.
Compounds with GIPRCNT values below 10 were considered active. Activity score was based on GIPRCNT using the following formula: […]
Score is 0 for GIPRCNT values of 100 or above, 50 for GIPRCNT values of 0, and 100 for GIPRCNT values of -100.
Turning to `COC(=O)[C@@H]1CCCN1C(=O)[C@H]1CCCN1C(=O)[C@@H](Cc1c[nH]c2ccccc12)NC(=S)Nc1cc(C(F)(F)F)cc(C(F)(F)F)c1`, the growth was 61.3% (inactive).

As for `Cc1cccc2c(=O)c3c(sc12)c(N1CCNCC1)nc1ccccc13`, the growth was 83.9% (inactive).

`Cc1ccc(CN2CCC(C(=O)Nc3ccc(-c4cc5ccccc5[nH]4)cc3)CC2)o1`: the growth is 53.3% (inactive).

In the case of `c1ccc(CNc2nc(Nc3ccccc3)nc3ccccc23)cc1`, the growth is 34.9% (inactive).

As for `O=C(N=Nc1c(O)[nH]c2ccccc12)c1oc2ccccc2c1CN1CCN(c2ccccc2)CC1`, the growth is 6.9% (active).

`O=C1c2cc(Cl)ccc2Oc2cc([N+](=O)[O-])ccc2N1c1ccc(F)cc1F`: the growth is 86.8% (inactive).

`COc1cc(/C=C2\CCC/C(=C\c3cc(CN4CCCCC4)c(O)c(OC)c3)C2=O)cc(CN2CCCCC2)c1O`: the growth is 80.6% (inactive).

On to `N#C/C(=C\c1c(-c2ccccc2)[nH]c2ccccc12)C(=O)c1ccccc1`, for which the growth was 46.9% (inactive).

Consider `Clc1ncccc1Nc1ccc2nnc(-c3ccncc3)n2n1`, for which the growth was 99.3% (inactive).

In the case of `COC(=O)[C@H](NC(=O)C1(C)CCC[C@]2(C)[C@H]3C[C@H]4C(C(C)C)=C[C@]3(CC[C@@H]12)[C@@H]1C(=O)CCC(=O)[C@@H]14)C(C)C` (stereo not given in full), the growth was 101% (inactive).

Take `CC(C)C[C@H](C(=O)N[C@@H](C)C(N)=O)N1CC=CCN(O)S1(=O)=O`: the growth was 96.4% [5 µM] (inactive).

Take `CCCCN1CCN(c2ccc3nc(-c4ccc5nc(-c6ccc(C(F)(F)F)cc6)[nH]c5c4)[nH]c3c2)CC1`: the growth is -40.5% (active).

On to `COc1ccc(/C=C2\CCC/C(=C\c3ccc(OC)c(OC)c3)C2=O)cc1OC`, for which the growth was 2.04% (active).

Take `Fc1ccc(Oc2ccc(Nc3ncnc4onc(-c5ccccc5)c34)cc2)cc1`: the growth was 95.5% (inactive).

Regarding `O=C(NCc1ccco1)C1CN(c2ccc(Cl)cc2)N(c2ccc(Cl)cc2)C1=O` (stereo not given), the growth is 66.4% (inactive).

With `Nc1ccc(-n2c(=O)oc3ccc(Cl)cc3c2=O)c(Cl)c1`, the growth is -1.7% (active).

Consider `COc1cccc(C(=O)Cn2cc(/C=C(\C#N)S(=O)(=O)c3ccccc3)c3ccccc32)c1`, for which the growth was 89.3% (inactive).

Regarding `CCOC(=O)C1=C(C)N=c2s/c(=C\c3cc(Cl)ccc3O)c(=O)n2C1c1ccc(OC)cc1` (stereo not given), the growth is 90.4% (inactive).

For `COC(=O)c1cc2c(n1Cc1ccccc1)-c1oncc1CCC2`, the growth is 76.7% (inactive).

As to `COC(=O)/C(=C\c1c(-c2ccccc2)[nH]c2ccccc12)S(C)(=O)=O`, the growth is 36.7% (inactive).

Turning to `COC(=O)c1c2c(c(C)[n+]([O-])c1C)C(=O)C=C(NCc1ccccc1)C2=O`, the growth was 4.33% (active).

As for `CC1=CCC(OC(=O)C(C)(C)CCC(O)(C(=O)OC2(C(C)C)CCC3(C)OC3C2)C(C)C)(C(C)C)CC1` (stereo not given), the growth is -41.7% (active).

With `CCN(CC)CCNC(=O)C(Cl)=C1C(Cl)=C(Cl)C(Cl)=C1Cl`, the growth is 15.8% (inactive).

In the case of `COc1cc(/C=C2\Oc3cc(OCCCN4CCCC4)ccc3C2=O)cc(OC)c1`, the growth was 56.4% (inactive).

On to `CC(C)(C)c1ccc(C2CC(=O)C3=C(C2)Nc2ccccc2N(C(=O)c2ccccc2Cl)C3c2ccc(F)cc2)cc1` (stereo not given), for which the growth is -12% (active).

With `CCOC(=O)c1sc(-c2ccc(OS(=O)(=O)c3ccccc3[N+](=O)[O-])c(C=O)c2)nc1C`, the growth was 56.5% (inactive).

Regarding `CCCC(=O)CC(C)=O.CCCC(=O)CC(C)=O.[Cu]`, the growth was 93.1% (inactive).

Turning to `COc1ccccc1C(=O)/C=C/c1ccccc1`, the growth was 78.1% (inactive).

With `CC(C)[C@H](NC(=O)Cn1cc(C(=O)O)nn1)C(=O)O`, the growth was 98.1% (inactive).

On to `Cc1ccc(C(=O)c2oc3ccc4c(C)cc(=O)oc4c3c2C)cc1`, for which the growth is 8.23% (active).

For the molecule `COc1ccccc1N1CCN(C(CNS(=O)(=O)c2ccc(Cl)cc2)c2cccnc2)CC1` (stereo not given), the growth is 100% (inactive).

For the molecule `Cc1cc(Br)c(N)c(Br)c1`, the growth is 101% (inactive).

As to `Cn1c(C(=O)c2cccc3ccccc23)nc2ccccc21`, the growth is -1.81% (active).

On to `COc1cc(C2C(C#N)=C(N)OC3=C2C(=O)c2ccccc2C3=O)cc(OC)c1OC` (stereo not given), for which the growth is 17.4% (inactive).

As for `O=C(Nc1ccc(I)cc1F)c1cc(Cl)ccc1O`, the growth was 10.1% (inactive).

As to `NNC(=O)CNC(=O)Nc1n[nH]c(=S)s1`, the growth is 104% (inactive).

Regarding `COc1cc(C2C(C#N)=C(N)OC3=C2C(=O)c2ccccc2C3=O)cc(OC)c1O` (stereo not given), the growth is 33.7% (inactive).

Consider `COc1ccc(C(=O)C2CC2c2ccc(Cl)cc2)cc1` (stereo not given), for which the growth was 78.2% (inactive).

As for `Nc1nc(Nc2cccc(F)c2)nc2ccccc12`, the growth is 55.9% (inactive).

As for `CCCN1C(=O)N(CCC)C2C1NN=c1s/c(=C3\C(=O)N(C(C)C)c4ccccc43)c(=O)n12` (stereo not given), the growth is 58.4% (inactive).

The values above are taken from PubChem BioAssay (NCI).
